# Measurements taken from PubChem BioAssay AID1159580 (chemical genetic matrix, 2015).
# The whole screen tested about 5,500 compounds, of which about 2,000 (36%) were called active. About 18% were inconclusive and are not listed. This is one part of the list. Unmarked numbers belong to inactive results. Rule as the data show it: active = normalized growth mostly below about 0.91 (no sharp cut-off); inconclusive = no clear call, values can overlap the other calls; inactive = mostly above about 0.92.
# Experiment: chemical genetic growth profiling, strain panel (AID 1159580);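 also: tested at 20 µM; growth read once vehicle control cultures reached saturation at 30 °C; 1 = growth at the plate median or of vehicle wells; lower values mean less growth of the strain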
# Details: S. cerevisiae deletion strains, growth OD
# [1] = locus YAR019C, strain CDC15, hits give low values
# [2] = locus YBL105C, strain PKC1, hits give low values
# [3] = locus YBR135W, strain CKS1, hits give low values
# [4] = locus YBR136W, strain MEC1, hits give low values
# [5] = locus YBR160W, strain CDC28, hits give low values
# [6] = locus YDL017W, strain CDC7, hits give low values
# [7] = locus YDL028C, strain MPS1, hits give low values
# [8] = locus YDL101C, strain DUN1, hits give low values
# [9] = locus YDL108W, strain KIN28, hits give low values
# [10] = locus YDL132W, strain cdc53, hits give low values
# [11] = locus YDL214C, strain PRR2, hits give low values
# [12] = locus YDR052C, strain DBF4, hits give low values
# [13] = locus YDR054C, strain cdc34, hits give low values
# [14] = locus YDR226W, strain ADK1, hits give low values
# [15] = locus YDR477W, strain SNF1, hits give low values
# [16] = locus YER123W, strain YCK3, hits give low values
# [17] = locus YER133W, strain GLC7, hits give low values
# [18] = locus YFL009W, strain cdc4, hits give low values
# [19] = locus YFL029C, strain CAK1, hits give low values
# [20] = locus YFR003C, strain YPI1, hits give low values
# [21] = locus YFR019W, strain FAB1, hits give low values
# [22] = locus YFR028C, strain CDC14, hits give low values
# [23] = locus YGR040W, strain KSS1, hits give low values
# [24] = locus YGR052W, strain FMP48, hits give low values
# [25] = locus YGR092W, strain DBF2, hits give low values
# [26] = locus YHR030C, strain SLT2, hits give low values
# [27] = locus YHR079C, strain IRE1, hits give low values
# [28] = locus YHR082C, strain KSP1, hits give low values
# [29] = locus YHR205W, strain SCH9, hits give low values
# [30] = locus YIL147C, strain SLN1, hits give low values
# [31] = locus YJL095W, strain BCK1, hits give low values
# [32] = locus YJL128C, strain PBS2, hits give low values
# [33] = locus YJL157C, strain FAR1, hits give low values
# [34] = locus YJR016C, strain ILV3, hits give low values
# [35] = locus YJR066W, strain TOR1 (second series), hits give low values
# [36] = locus YJR066W, strain TOR1, hits give low values
# [37] = locus YKL048C, strain ELM1, hits give low values
# [38] = locus YKL067W, strain YNK1, hits give low values
# [39] = locus YKL101W, strain HSL1, hits give low values
# [40] = locus YKL193C, strain SDS22, hits give low values
# [41] = locus YKL203C, strain TOR2, hits give low values
# [42] = locus YLR113W, strain HOG1, hits give low values
# [43] = locus YLR133W, strain CKI1, hits give low values
# [44] = locus YLR403W, strain SFP1, hits give low values
# [45] = locus YML070W, strain DAK1, hits give low values
# [46] = locus YMR001C, strain CDC5, hits give low values
# [47] = locus YMR205C, strain PFK2 (second series), hits give low values
# [48] = locus YMR277W, strain FCP1, hits give low values
# [49] = locus YNL006W, strain LST8, hits give low values
# [50] = locus YNL020C, strain ARK1, hits give low values
# [51] = locus YNL161W, strain CBK1, hits give low values
# [52] = locus YNL183C, strain NPR1, hits give low values
# [53] = locus YNL207W, strain RIO2, hits give low values
# [54] = locus YNL222W, strain SSU72, hits give low values
# [55] = locus YNL307C, strain MCK1 (second series), hits give low values
# [56] = locus YOL078W, strain AVO1, hits give low values
# [57] = locus YOL136C, strain PFK27, hits give low values
# [58] = locus YOR061W, strain CKA2, hits give low values
# [59] = locus YOR119C, strain RIO1, hits give low values
# [60] = locus YOR231W, strain MKK1, hits give low values
# [61] = locus YOR329C, strain SCD5, hits give low values
# [62] = locus YPL031C, strain PHO85, hits give low values
# [63] = locus YPL153C, strain RAD53, hits give low values
# [64] = locus YPL204W, strain HRR25, hits give low values
# [65] = locus YPL209C, strain IPL1, hits give low values
# [66] = locus YPL256C, strain CLN2, hits give low values
# [67] = locus YPR025C, strain CCL1, hits give low values
# [68] = locus YPR106W, strain ISR1, hits give low values
# [69] = locus YPR111W, strain DBF20, hits give low values
# [70] = strain NNK1, hits give low values
# [71] = strain TSCII, hits give low values
compound,measurement,setting,value
CSc1n[nH]c(-c2cc(C(C)(C)C)oc2C)c1C#N,normalized growth,[1],0.949
same,normalized growth,[2],0.951
same,normalized growth,[3],0.952
same,normalized growth,[4],0.967
same,normalized growth,[5],0.955
same,normalized growth,[6],0.953
same,normalized growth,[7],0.966
same,normalized growth,[8],0.967
same,normalized growth,[9],0.937
same,normalized growth,[10],0.933
same,normalized growth,[11],0.847
same,normalized growth,[12],0.964
same,normalized growth,[13],0.934
same,normalized growth,[14],0.952
same,normalized growth,[15],0.835
same,normalized growth,[16],0.834
same,normalized growth,[17],0.867
same,normalized growth,[18],0.962
same,normalized growth,[19],0.928
same,normalized growth,[20],0.95
same,normalized growth,[21],0.943
same,normalized growth,[22],0.979
same,normalized growth,[23],0.847
same,normalized growth,[24],0.833
same,normalized growth,[25],0.78
same,normalized growth,[26],0.542 (active)
same,normalized growth,[27],0.86
same,normalized growth,[28],0.818
same,normalized growth,[29],0.908
same,normalized growth,[30],0.954
same,normalized growth,[31],0.744
same,normalized growth,[32],0.894
same,normalized growth,[33],0.883
same,normalized growth,[34],0.946
same,normalized growth,[35],0.897
same,normalized growth,[36],0.789
same,normalized growth,[37],0.949
same,normalized growth,[38],0.846
same,normalized growth,[39],0.914
same,normalized growth,[40],0.948
same,normalized growth,[41],0.908
same,normalized growth,[42],0.776 (active)
same,normalized growth,[43],0.888
same,normalized growth,[44],0.885
same,normalized growth,[45],0.879
same,normalized growth,[46],0.945
same,normalized growth,[47],0.888
same,normalized growth,[48],0.938
same,normalized growth,[49],0.947
same,normalized growth,[50],0.892
same,normalized growth,[51],0.948
same,normalized growth,[52],0.815
same,normalized growth,[53],0.937
same,normalized growth,[54],0.944
same,normalized growth,[55],0.89
same,normalized growth,[56],0.943
same,normalized growth,[57],0.906
same,normalized growth,[58],0.909
same,normalized growth,[59],0.83
same,normalized growth,[60],0.847
same,normalized growth,[61],0.948
same,normalized growth,[62],0.824
same,normalized growth,[63],0.819
same,normalized growth,[64],0.818
same,normalized growth,[65],0.959
same,normalized growth,[66],0.814 (active)
same,normalized growth,[67],0.948
same,normalized growth,[68],0.947
same,normalized growth,[69],0.94
same,normalized growth,[70],0.943
same,normalized growth,[71],0.925
CSc1sc(C(=O)Sc2ccccc2)cc1S(=O)(=O)C(C)C,normalized growth,[1],0.994
same,normalized growth,[2],0.997
same,normalized growth,[3],0.995
same,normalized growth,[4],0.991
same,normalized growth,[5],1
same,normalized growth,[6],0.995
same,normalized growth,[7],0.996
same,normalized growth,[8],1
same,normalized growth,[9],0.999
same,normalized growth,[10],0.983
same,normalized growth,[11],0.962
same,normalized growth,[12],0.993
same,normalized growth,[13],0.976
same,normalized growth,[14],1
same,normalized growth,[15],0.966
same,normalized growth,[16],0.902
same,normalized growth,[17],0.958
same,normalized growth,[18],0.979
same,normalized growth,[19],0.983
same,normalized growth,[20],0.994
same,normalized growth,[21],0.987
same,normalized growth,[22],0.992
same,normalized growth,[23],0.956
same,normalized growth,[24],0.927
same,normalized growth,[25],0.95
same,normalized growth,[26],0.997
same,normalized growth,[27],1
same,normalized growth,[28],0.988
same,normalized growth,[29],0.911
same,normalized growth,[30],0.99
same,normalized growth,[31],0.937
same,normalized growth,[32],0.937
same,normalized growth,[33],0.941
same,normalized growth,[34],0.988
same,normalized growth,[35],0.971
same,normalized growth,[36],1
same,normalized growth,[37],0.953
same,normalized growth,[38],0.961
same,normalized growth,[39],0.94
same,normalized growth,[40],0.992
same,normalized growth,[41],1.02
same,normalized growth,[42],0.688 (active)
same,normalized growth,[43],0.955
same,normalized growth,[44],0.945
same,normalized growth,[45],0.93
same,normalized growth,[46],0.985
same,normalized growth,[47],0.966
same,normalized growth,[48],0.979
same,normalized growth,[49],0.997
same,normalized growth,[50],0.961
same,normalized growth,[51],0.993
same,normalized growth,[52],0.941
same,normalized growth,[53],0.974
same,normalized growth,[54],0.997
same,normalized growth,[55],0.946
same,normalized growth,[56],0.975
same,normalized growth,[57],0.929
same,normalized growth,[58],0.95
same,normalized growth,[59],1
same,normalized growth,[60],0.921
same,normalized growth,[61],0.994
same,normalized growth,[62],0.972
same,normalized growth,[63],0.988
same,normalized growth,[64],0.948
same,normalized growth,[65],0.994
same,normalized growth,[66],0.969
same,normalized growth,[67],0.996
same,normalized growth,[68],0.997
same,normalized growth,[69],0.979
same,normalized growth,[70],0.977
same,normalized growth,[71],0.98
